Laboratory results from PubChem BioAssay (NCATS).
Results filed as inconclusive are left out. Active and inactive are the calls of the source. Unless noted, calls follow the shape of the dose curve; as a rule, active = well fitted curve in the direction sought with a large enough effect; inconclusive = small, poorly fitted or top-dose-only effect, or another doubt; inactive = no such curve, though single readings can be large; an effect the other way counts as inactive or inconclusive.

Key:
[1] = NFAT Signaling Pathway (AID 444; active = well fitted curve in either direction with a large enough effect, not every such curve was filed as active;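 also: carbachol stimulus at about its EC50 of 1 µM final; % is scaled to controls: 0 for no effect and ±100 for the full control effect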); conditions: Jurkat NFAT-bla M1, carbachol, beta-lactamase ratio, 5 h; at 38 µM (top of the series)
How it was run: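 Jurkat cells carrying an NFAT-driven β-lactamase reporter and co-transfected muscarinic M1 receptor were treated with compound plus carbachol (1 uM final, an EC50 level) for 5 h at 37 °C. CCF4 loading followed for 1 h at RT; 460/530 nm ratio gave %activity.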

[2] = biological target: Glucocorticoid receptor (Homo sapiens) (UniProt P04150); assay: GR-GFP Redistribution (AID 450;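 active = compounds whose dose series gives a full or clear partial fitted curve of increased nuclear translocation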; also: potency is read from the fitted curve at half-maximal effect); conditions: U2OS GR-GFP nuclear translocation, laser cytometry, 2 h
[3] = biological target: Glucocorticoid receptor (Homo sapiens) (UniProt P04150); assay: GR-EFC Redistribution (AID 451; calls by dose curve; also: potency is read from the fitted curve at half-maximal effect); conditions: CHO-K1 GR-EFC translocation, beta-gal luminescence, 2 h
How it was run: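 CHO-K1 cells stably expressing nuclear-localized β-gal enzyme acceptor and GR fused C-terminally to the enzyme donor fragment; ligand-driven nuclear translocation restores β-gal by complementation. Compounds titrated up to 46 uM final, 2 h at 37 °C; luminescence read.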

[4] = biological target: Mitogen-activated protein kinase 10 (Mus musculus) (UniProt Q61831); assay: JNK3 AlphaScreen Assay (AID 530; active = well fitted curve in either direction with a large enough effect, not every such curve was filed as active;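 also: kinase came from lysate of stimulated human HepG2 cells; signal reports phosphorylation of biotinylated GST-cJun 1-79 at Ser73 with 10 µM ATP; % is scaled to controls: 0 for no effect and ±100 for the full control effect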)
How it was run: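 Inhibitors reduce antibody binding to phosphorylated biotin-cJun, lowering AlphaScreen luminescence. Lysates from HepG2 cells pre-activated by IL-1beta plus TNF-alpha supplied JNK3; compounds were titrated.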

[5] = biological target: 3',5'-cyclic-AMP phosphodiesterase 4B (Homo sapiens) (UniProt Q07343); assay: qHTS Assay for Inhibitors of PDE-IV (AID 607; active = well fitted activation curve with a large enough effect in the main read-out, with a control signal flat, not every such curve was filed as active; also: % of control where 0% means no effect)
How it was run: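 The readout is membrane depolarisation from a cAMP-sensing CNG channel, detected with a potential dye at ex 535/em 590. Cells were HEK293-derived (endogenous PDE-IV) at 1000 cells/well, titrated up to 22.9 uM final.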

[6] = biological target: Guanine nucleotide-binding protein G(i) subunit alpha-1 (Homo sapiens) (UniProt P63096); assay: qHTS Assay for Inhibitors of RGS12 GoLoco Motif Activity (Green Fluorophore) (AID 879);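 also: 0% = labeled peptide with Gαi1 and full inhibition = labeled peptide alone without protein; negative values mean loss of peptide binding seen as reduced polarization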
How it was run: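 Fluorescence polarization assay: 50 nM Gαi1 with 10 nM FITC-labeled RGS12 GoLoco peptide in 10 mM Tris pH 7.5, 150 mM NaCl, 0.1 mM GDP, 0.05% NP40, 10 min at room temperature with compound.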

[7] = biological target: Cytochrome P450 3A4 (Homo sapiens) (UniProt P08684); assay: qHTS Assay for Activators of Cytochrome P450 3A4 (AID 885); also: nearly all actives have a fitted effect of over 65% in size
How it was run: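 Steps: enzyme/substrate mix dispensed; compound added, 10 min RT; NADPH regeneration solution added, 60 min RT; luciferin detection buffer stops reaction; 20 min later luminescence measured.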

[8] = qHTS Assay for Identification of Small Molecule Antagonists for NFkB Signaling Pathway (AID 895; active = well fitted inhibition curve with a large enough effect in the signal ratio, with a control signal flat, not every such curve was filed as active; the % refers to the signal ratio; also: potency is read from the fitted curve at half-maximal effect)
How it was run: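 NFkB-bla ME-180 cervical carcinoma cells with beta-lactamase reporter under NFkB response element; compounds added, then TNF alpha at 10 pM final (EC50), 5 h at 37 C. LiveBLAzer substrate 2 h, room temperature; emission 460/530 nm at 405 nm excitation.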

[9] = qHTS Assay for Identification of Small Molecule Agonists for Thrombopoietin (TPO) Signaling Pathway (AID 917); also: % is scaled to controls: 0 for no effect and ±100 for the full control effect
How it was run: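 IL-3-dependent murine pro-B Ba/F3 cells, stably transfected with human TPO receptor and GpIIb-promoter luciferase, are incubated 24 hrs at 37 C with test compound and 26 pM TPO; luciferase signal is read after 10 min at room temperature.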

[10] = biological target: Pyruvate kinase (Leishmania mexicana) (UniProt Q27686); assay: qHTS Validation Assay for Inhibitors of Leishmania Mexicana Pyruvate Kinase (AID 945);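 also: 0% = DMSO only neutral control wells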
How it was run: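 LmPYK E451W 0.2 nM; 0.5 mM PEP, 0.1 mM ADP, 7 mM MgCl2, 50 mM KCl, imidazole pH 7.2, 0.01% Tween 20, 0.05% BSA; 1 h RT; PKLight luminescence; DMSO-normalized.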

[11] = biological target: Pyruvate kinase PKM (Homo sapiens) (UniProt P14618); assay: qHTS Assay for Activators of Human Muscle Pyruvate Kinase (AID 954; active = well fitted curve in the direction sought with a large enough effect, not every such curve was filed as active;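 also: 0% = uninhibited enzyme and -100% = no enzyme or full thiadiazolimine inhibition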)
How it was run: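 Reaction: 0.1 nM purified PKM2 with 0.5 mM phosphoenolpyruvate and 0.1 mM ADP, room temperature, 1 h. Readout: luciferase-based ATP luminescence after stop reagent. Activators judged against a 0.3 nM enzyme column.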

[12] = biological target: Alpha-galactosidase (Coffea arabica) (UniProt Q42656); assay: Counterscreen for Glucocerebrosidase Inhibitors: qHTS Assay for Coffee Bean alpha-Galactosidase at pH 4.5 (AID 957);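 also: plate controls were enzyme alone for no effect and no enzyme for full effect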
How it was run: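 Coffee bean enzyme (2 nM) with 80 uM 4-methylumbelliferyl alpha-D-galactopyranoside in 50 mM citric acid, 0.005% Tween-20, pH 4.5, 20 min at room temperature; compounds 0.7 nM–77 uM. Stopped at pH 10, fluorescence 365/440 nm; AC50 from Hill fits.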

[13] = biological target: Alpha-galactosidase A (Homo sapiens) (UniProt P06280); assay: Counterscreen for Glucocerebrosidase Inhibitors: qHTS Assay for Human alpha-Galactosidase at pH 4.5 (AID 992); also: 0% is about no effect
How it was run: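 Concentration-response curves (0.7 nM to 77 uM final) were modeled with the Hill equation to give AC50. Reactions: 2 nM enzyme, 80 uM fluorogenic alpha-galactoside, pH 4.5 citric acid buffer, 20 min, room temperature.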

[14] = biological target: alpha-glucosidase (Oryza sativa, rice) (UniProt Q653V4); assay: Counterscreen for Glucocerebrosidase Inhibitors: qHTS Assay for Rice alpha-Glucosidase at pH 5.0 (AID 997);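 also: 0% = full activity with enzyme and -100% = basal without enzyme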
How it was run: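 Rice alpha-glucosidase (4 nM final) with 400 uM 4-methylumbelliferyl-alpha-D-glucopyranoside in citrate buffer pH 5.0, 20 min at room temperature, stopped at pH 10; fluorescence 365/440 nm, compounds 0.7 nM–77 uM, AC50 from Hill fits.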

[15] = biological target: DNA repair nuclease/redox regulator APEX1 (Homo sapiens) (UniProt P27695); assay: qHTS Validation Assay for Inhibitors of the Human Apurinic/apyrimidinic Endonuclease 1 (APE1) (AID 1705; also: potency is read from the fitted curve at half-maximal effect)
How it was run: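 Substrate: 50 nM final fluorophore/quencher THF-abasic duplex. Enzyme preincubated with compounds 15 min, RT. Progress derived from fluorescence difference, third minus first kinetic read.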

[16] = qHTS for differential inhibitors of proliferation of Plasmodium falciparum line 7G8 (AID 1815);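 also: potency is read from the fitted curve at half-maximal effect; parasite growth measured after three days of incubation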
[17] = qHTS for differential inhibitors of proliferation of Plasmodium falciparum line GB4 (AID 1816); conditions: Potency: Plasmodium falciparum GB4 proliferation inhibition;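 also: potency is read from the fitted curve at half-maximal effect; parasite growth measured after 72 h incubation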
[18] = qHTS for differential inhibitors of proliferation of Plasmodium falciparum line 3D7 (AID 1876); also: potency is read from the fitted curve at half-maximal effect
[19] = qHTS for differential inhibitors of proliferation of Plasmodium falciparum line Dd2 (AID 1882); conditions: Potency: Plasmodium falciparum Dd2 proliferation inhibition;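 also: plate controls were DMSO vehicle for no effect and 0.29 µM artemisinin for full effect; nearly all actives have a fitted effect of over 65% in size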
How it was run: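 Dd2-infected erythrocytes (0.3% parasitemia, 2.5% hematocrit final) incubated with compound 72 h at 37 C, 5% CO2; lysed with saponin/Triton buffer containing SYBR Green I, incubated overnight in the dark, then read by fluorescence (485/535 nm). Normalized to 0.29 uM artemisinin and DMSO.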

[20] = qHTS for differential inhibitors of proliferation of Plasmodium falciparum line W2 (AID 1883); conditions: Potency: Plasmodium falciparum W2 proliferation inhibition;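 also: potency is read from the fitted curve at half-maximal effect; parasites grown with compound for 72 h before lysis and staining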
[21] = qHTS for differential inhibitors of proliferation of Plasmodium falciparum line HB3 (AID 1886); conditions: Potency: Plasmodium falciparum HB3 proliferation inhibition;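 also: potency is read from the fitted curve at half-maximal effect; parasites grown with compound for 72 h before SYBR Green readout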
[22] = biological target: Ferritin light chain (Equus caballus) (UniProt P02791); assay: qHTS Validation Assay for Identification of Novel General Anesthetics (AID 2323); also: % is scaled to controls: 0 for no effect and ±100 for the full control effect
How it was run: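 Normalized fluorescence response, scaled between free 1-AMA and 1-AMA/apoferritin complex, fitted to a four-parameter Hill equation for concentration-effect values. Binding mix: 10 uM horse-spleen apoferritin, 50% saturated 1-AMA in PBS; read 380/535 nm after 10 min.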

[23] = biological target: ATP-dependent DNA helicase Q1 (Homo sapiens) (UniProt P46063); assay: qHTS Validation Assay for Inhibitors of RecQ-Like Dna Helicase 1 (RECQ1) (AID 2353);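 also: plate controls were DMSO vehicle for no effect and enzyme-free control for full effect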
How it was run: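 50 nM RECQ1T1 preincubated 15 min with compound in Tris pH 8.0 buffer with MgCl2, DTT, Tween-20 and 2.5 ug/ml poly(dI-dC); started with 200 nM TAMRA/BHQ-2 forked duplex and 2 mM ATP. Unwinding read as fluorescence (525/598 nm), two reads 2 h apart.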

[24] = Validation screen for inhibitors of Lassa infection (AID 463096; calls by dose curve; also: % is scaled to controls: 0 for no effect and ±100 for the full control effect)
[25] = Quantitative high throughput screen for delayed death inhibitors of the malarial parasite plastid, 96 hour incubation (AID 488745); also: % is scaled to controls: 0 for no effect and ±100 for the full control effect; nearly all actives have a fitted effect of over 70% in size
How it was run: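 Luciferase-expressing P. falciparum in erythrocytes (2% hematocrit, 0.1% parasitemia) incubated with compound for 96 h at 37 C, 5% CO2, in RPMI 1640 with 0.5% Albumax. Growth inhibition read as decreased luminescence.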

[26] = Quantitative high throughput screen for delayed death inhibitors of the malarial parasite plastid, 48 hour incubation (AID 488752); also: % is scaled to controls: 0 for no effect and ±100 for the full control effect; nearly all actives have a fitted effect of over 65% in size
How it was run: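 Erythrocytes infected with firefly luciferase-expressing P. falciparum (2% hematocrit, 0.1% parasitemia) cultured with compound for 48 h at 37 C, 5% CO2, in RPMI 1640/0.5% Albumax. Growth inhibition read as loss of luminescence.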

[27] = biological target: M-phase phosphoprotein 8 (Homo sapiens) (UniProt Q99549); assay: qHTS Validation Assay for Inhibitors for MPP8 Chromodomain Interactions with Methylated Histone Tails (AID 488949);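 also: 50 nM MPP8 with 50 nM peptide preformed then compounds added for 30 min; AlphaScreen signal from MPP8 chromodomain bound to biotinylated H3K9me3 peptide; top concentration of the series differs between compounds; % is scaled to controls: 0 for no effect and ±100 for the full control effect; nearly all actives have a fitted effect of over 55% in size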
How it was run: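 Chemiluminescent proximity assay: histidine-tag capture via nickel acceptor beads, biotin peptide via streptavidin donor beads. Protein and peptide each at 50 nM, pH 7.4, with 30 min incubations at room temperature for complex formation, compound exposure and bead binding.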

[28] = biological target: Transient receptor potential cation channel subfamily V member 1 (Homo sapiens) (UniProt Q8NER1); assay: HTS Assay for Compounds that Act as Enhancers of the Vanilloid Receptor 1 (AID 488979); also: 0% is about no effect
How it was run: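 TRPV1-expressing cells loaded with Fluo-8 calcium dye; compounds added and calcium influx read kinetically for 3 min (agonist phase), then capsaicin at EC20 added and read 2 min more for enhancement. Fluorescence ex 480/em 520 nm.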

[29] = biological target: Thyrotropin-releasing hormone receptor (Homo sapiens) (UniProt P34981); assay: qHTS for Small Molecule Agonists and Allosteric Enhancers of Human TRH Receptor: Validation Screen for Agonists (AID 493127;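 active = calcium activation more than 3 SD above the typical response in the agonist read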; also: 0% is about no effect); conditions: TRH receptor agonist cell assay; at 2 µM; hits give high values
How it was run: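 TRHR cells loaded with fluo-8 calcium dye; FDSS kinetic fluorescence (Ex 480/Em 530) read at 1 s/cycle after 23 nL compound addition. Agonist-mode calcium response recorded before the 10 nM TRH (EC20) addition.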

[30] = biological target: Galactokinase (Homo sapiens) (UniProt P51570); assay: qHTS Validation Assay for Inhibitors of Human Galactokinase (GALK) (AID 493189); also: 0% is about no effect
How it was run: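 Enzyme activity is inferred from ATP consumption: human GALK phosphorylates galactose (100 uM) using 35 uM ATP for 1 h at room temperature, and luciferase-based Kinase-Glo Plus reports unconsumed ATP.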

[31] = Validation screen for small molecules that induce DNA re-replication in SW480 colon adenocarcinoma cells (AID 504364); also: 0% is about no effect
How it was run: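 SW480 cells (250/well) exposed 48 h at 37 C, 5% CO2, then Hoechst-stained 40 min. Nuclear DNA content imaged by fluorescence scanning (405 nm excitation, 500-530 nm emission); re-replication scored as increased nuclei with elevated intensity.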

[32] = biological target: Voltage-gated inwardly rectifying potassium channel KCNH2 (Homo sapiens) (UniProt Q12809); assay: qHTS Assay for Small Molecule Inhibitors of the Human hERG Channel Activity (AID 588834);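 also: top concentration of the series differs between compounds; % is scaled to controls: 0 for no effect and ±100 for the full control effect; lower thallium flux fluorescence means stronger hERG block; nearly all actives have a fitted effect of over 50% in size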
How it was run: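 Blockade is seen as reduced FluxOR thallium-flux fluorescence in U2OS cells expressing hERG from a BacMam construct, in Opti-MEM with 2% FCS. Concentration-response data fitted to the Hill equation for AC50.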

[33] = Primary qHTS for small molecule stabilizers of the endoplasmic reticulum resident proteome: Secreted ER Calcium Modulated Protein (SERCaMP) assay (AID 1508630); also: % is scaled to controls: 0 for no effect and ±100 for the full control effect
How it was run: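 GLuc-SERCaMP-expressing SH-SY5Y cells, pretreated 16 h with compound, are challenged with thapsigargin to empty ER calcium stores; after 4 h, coelenterazine is added directly to the medium and luminescence is imaged.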

Chain of Glucocorticoid receptor (Homo sapiens) (P04150 whole entry, looked up, the tested form may be a part): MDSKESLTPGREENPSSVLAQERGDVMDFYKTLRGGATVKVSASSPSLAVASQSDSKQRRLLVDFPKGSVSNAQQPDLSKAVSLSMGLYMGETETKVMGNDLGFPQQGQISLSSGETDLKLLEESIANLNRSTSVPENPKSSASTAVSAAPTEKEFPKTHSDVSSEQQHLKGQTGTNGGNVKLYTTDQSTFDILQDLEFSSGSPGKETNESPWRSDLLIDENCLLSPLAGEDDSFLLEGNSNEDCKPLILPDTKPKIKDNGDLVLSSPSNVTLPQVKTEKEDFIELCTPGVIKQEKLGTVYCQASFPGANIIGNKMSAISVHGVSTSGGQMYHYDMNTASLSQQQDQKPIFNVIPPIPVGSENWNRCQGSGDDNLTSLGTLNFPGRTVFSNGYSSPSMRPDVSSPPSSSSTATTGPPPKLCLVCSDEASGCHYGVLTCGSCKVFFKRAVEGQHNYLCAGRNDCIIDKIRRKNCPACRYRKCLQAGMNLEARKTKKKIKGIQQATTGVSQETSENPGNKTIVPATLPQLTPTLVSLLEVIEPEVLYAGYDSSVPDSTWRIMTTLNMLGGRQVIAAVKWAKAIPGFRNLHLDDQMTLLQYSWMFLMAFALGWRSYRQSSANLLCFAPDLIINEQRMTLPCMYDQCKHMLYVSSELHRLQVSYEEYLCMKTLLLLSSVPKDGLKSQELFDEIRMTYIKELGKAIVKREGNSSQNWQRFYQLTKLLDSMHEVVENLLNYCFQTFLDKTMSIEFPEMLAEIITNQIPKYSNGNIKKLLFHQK
Chain of Galactokinase (Homo sapiens) (P51570 whole entry, looked up): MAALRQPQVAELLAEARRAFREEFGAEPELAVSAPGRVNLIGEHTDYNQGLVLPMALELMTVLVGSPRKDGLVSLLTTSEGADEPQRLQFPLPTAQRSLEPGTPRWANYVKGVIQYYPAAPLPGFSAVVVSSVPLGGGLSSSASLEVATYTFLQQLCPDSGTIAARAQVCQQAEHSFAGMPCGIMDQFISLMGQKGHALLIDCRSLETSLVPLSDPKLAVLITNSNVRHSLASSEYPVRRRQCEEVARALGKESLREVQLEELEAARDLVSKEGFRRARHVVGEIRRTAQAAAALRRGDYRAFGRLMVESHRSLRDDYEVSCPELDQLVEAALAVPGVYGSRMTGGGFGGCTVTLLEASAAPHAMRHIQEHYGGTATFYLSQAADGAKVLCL
Chain of Voltage-gated inwardly rectifying potassium channel KCNH2 (Homo sapiens) (Q12809 whole entry, looked up): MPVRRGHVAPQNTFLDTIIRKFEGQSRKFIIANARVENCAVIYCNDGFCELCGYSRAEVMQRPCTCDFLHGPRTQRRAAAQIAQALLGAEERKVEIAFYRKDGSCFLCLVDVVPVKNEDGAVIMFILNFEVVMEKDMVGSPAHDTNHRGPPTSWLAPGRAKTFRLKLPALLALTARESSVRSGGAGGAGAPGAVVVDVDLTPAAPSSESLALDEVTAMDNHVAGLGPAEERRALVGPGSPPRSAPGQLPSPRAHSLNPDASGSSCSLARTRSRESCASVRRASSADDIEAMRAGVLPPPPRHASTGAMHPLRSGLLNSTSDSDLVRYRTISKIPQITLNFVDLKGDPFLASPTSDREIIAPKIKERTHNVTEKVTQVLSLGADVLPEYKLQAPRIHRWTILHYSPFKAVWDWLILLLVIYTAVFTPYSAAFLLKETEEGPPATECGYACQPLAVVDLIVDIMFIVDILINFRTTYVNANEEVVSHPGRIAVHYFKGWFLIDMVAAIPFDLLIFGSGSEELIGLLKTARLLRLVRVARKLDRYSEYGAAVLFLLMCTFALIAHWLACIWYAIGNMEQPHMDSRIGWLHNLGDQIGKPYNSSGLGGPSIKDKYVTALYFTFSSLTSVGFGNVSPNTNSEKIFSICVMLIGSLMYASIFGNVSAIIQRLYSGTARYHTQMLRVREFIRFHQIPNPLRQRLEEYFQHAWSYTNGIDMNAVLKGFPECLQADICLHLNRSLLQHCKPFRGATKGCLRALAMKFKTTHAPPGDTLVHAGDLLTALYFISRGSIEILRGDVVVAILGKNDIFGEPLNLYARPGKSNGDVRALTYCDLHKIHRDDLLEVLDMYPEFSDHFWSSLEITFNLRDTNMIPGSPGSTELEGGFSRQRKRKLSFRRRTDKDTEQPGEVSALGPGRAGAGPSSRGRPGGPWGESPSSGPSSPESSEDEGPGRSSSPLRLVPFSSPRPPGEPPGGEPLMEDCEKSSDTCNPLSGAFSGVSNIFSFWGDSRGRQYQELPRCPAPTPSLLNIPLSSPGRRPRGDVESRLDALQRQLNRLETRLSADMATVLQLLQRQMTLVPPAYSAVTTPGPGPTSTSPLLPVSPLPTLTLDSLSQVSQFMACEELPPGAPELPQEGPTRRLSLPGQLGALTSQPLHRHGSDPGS
Chain of Ferritin light chain (Equus caballus) (P02791 2-175 limits assumed): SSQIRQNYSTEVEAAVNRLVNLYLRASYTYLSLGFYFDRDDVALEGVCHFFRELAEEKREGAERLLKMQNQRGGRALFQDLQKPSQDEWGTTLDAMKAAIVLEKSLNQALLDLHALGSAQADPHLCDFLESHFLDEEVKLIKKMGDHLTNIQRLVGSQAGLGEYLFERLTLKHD
Chain of Pyruvate kinase (Leishmania mexicana) (Q27686 2-499 E452W): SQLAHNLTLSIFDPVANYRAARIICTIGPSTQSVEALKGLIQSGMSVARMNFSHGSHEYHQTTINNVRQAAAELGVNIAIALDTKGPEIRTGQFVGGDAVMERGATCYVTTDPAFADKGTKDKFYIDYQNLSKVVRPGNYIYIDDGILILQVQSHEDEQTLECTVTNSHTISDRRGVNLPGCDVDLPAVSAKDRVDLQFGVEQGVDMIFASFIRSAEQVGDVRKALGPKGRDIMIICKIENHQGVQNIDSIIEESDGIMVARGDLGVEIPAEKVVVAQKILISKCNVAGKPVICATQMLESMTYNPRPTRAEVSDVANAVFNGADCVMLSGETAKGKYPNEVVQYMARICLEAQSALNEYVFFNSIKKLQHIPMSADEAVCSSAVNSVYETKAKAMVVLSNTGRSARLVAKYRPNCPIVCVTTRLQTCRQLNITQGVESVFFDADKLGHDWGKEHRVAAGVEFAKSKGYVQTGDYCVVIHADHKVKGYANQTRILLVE
Chain of M-phase phosphoprotein 8 (Homo sapiens) (Q99549 whole entry, looked up): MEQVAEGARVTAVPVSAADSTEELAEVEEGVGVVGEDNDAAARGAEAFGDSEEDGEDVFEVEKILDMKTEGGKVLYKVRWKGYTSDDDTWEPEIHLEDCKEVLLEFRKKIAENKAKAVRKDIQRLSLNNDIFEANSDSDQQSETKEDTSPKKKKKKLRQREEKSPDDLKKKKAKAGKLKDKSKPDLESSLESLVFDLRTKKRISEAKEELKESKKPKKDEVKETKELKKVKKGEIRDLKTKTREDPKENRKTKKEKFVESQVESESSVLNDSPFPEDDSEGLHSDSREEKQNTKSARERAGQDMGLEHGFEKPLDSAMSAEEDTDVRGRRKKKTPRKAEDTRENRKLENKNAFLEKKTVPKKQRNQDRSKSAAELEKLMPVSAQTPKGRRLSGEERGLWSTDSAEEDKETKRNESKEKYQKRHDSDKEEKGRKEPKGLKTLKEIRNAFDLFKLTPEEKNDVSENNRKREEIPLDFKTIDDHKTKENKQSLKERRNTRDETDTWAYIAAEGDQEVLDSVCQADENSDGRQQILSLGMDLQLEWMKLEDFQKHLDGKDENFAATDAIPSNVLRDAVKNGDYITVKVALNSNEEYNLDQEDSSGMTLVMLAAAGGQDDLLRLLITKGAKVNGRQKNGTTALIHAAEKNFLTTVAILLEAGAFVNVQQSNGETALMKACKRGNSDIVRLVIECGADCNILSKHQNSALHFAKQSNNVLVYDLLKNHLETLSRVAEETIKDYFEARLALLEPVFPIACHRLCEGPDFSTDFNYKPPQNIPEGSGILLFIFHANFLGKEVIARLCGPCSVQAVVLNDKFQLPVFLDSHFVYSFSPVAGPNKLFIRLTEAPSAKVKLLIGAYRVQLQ
Chain of DNA repair nuclease/redox regulator APEX1 (Homo sapiens) (P27695 whole entry, looked up): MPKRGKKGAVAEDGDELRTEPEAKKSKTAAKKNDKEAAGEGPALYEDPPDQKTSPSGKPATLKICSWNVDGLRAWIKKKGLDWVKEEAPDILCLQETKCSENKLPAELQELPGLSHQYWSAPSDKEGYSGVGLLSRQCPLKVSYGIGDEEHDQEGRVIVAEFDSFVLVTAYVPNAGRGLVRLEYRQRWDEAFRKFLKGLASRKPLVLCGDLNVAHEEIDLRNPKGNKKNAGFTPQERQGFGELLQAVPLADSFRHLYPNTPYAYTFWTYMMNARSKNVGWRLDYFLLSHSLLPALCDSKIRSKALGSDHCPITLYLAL
Chain of Guanine nucleotide-binding protein G(i) subunit alpha-1 (Homo sapiens) (P63096 whole entry, looked up): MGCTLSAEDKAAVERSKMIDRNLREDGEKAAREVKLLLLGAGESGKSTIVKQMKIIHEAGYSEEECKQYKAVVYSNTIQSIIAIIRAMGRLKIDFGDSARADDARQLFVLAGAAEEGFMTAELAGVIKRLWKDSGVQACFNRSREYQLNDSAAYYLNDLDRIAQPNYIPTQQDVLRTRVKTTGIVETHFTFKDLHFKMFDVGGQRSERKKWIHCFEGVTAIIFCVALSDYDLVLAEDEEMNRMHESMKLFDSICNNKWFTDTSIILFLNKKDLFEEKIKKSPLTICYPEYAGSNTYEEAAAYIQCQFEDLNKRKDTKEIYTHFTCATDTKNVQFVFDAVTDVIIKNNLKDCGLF
Chain of Thyrotropin-releasing hormone receptor (Homo sapiens) (P34981 whole entry, looked up): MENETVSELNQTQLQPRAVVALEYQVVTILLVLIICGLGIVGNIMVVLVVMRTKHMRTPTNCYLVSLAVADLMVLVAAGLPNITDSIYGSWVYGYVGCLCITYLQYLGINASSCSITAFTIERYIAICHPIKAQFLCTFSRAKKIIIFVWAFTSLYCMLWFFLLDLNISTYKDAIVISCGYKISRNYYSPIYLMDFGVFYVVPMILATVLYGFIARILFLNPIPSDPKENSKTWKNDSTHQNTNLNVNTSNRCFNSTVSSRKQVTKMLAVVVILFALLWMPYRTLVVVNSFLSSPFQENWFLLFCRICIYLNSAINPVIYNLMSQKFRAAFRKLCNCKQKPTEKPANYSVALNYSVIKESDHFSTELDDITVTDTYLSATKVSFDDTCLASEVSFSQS

CCc1c(C(=O)OC)ncc2[nH]c3cc(OC)c(OC)cc3c12
inactive: activity change, negative = inhibition [1] -26.6% | Potency [2] > 46 µM | Potency [3] > 46 µM | outcome [4] | Potency [5] | outcome [6] | Potency [7] | outcome [9] | Potency [10] | outcome [11] | outcome [12] | outcome [13] | outcome [14] | Potency [19] | Potency [22] | outcome [23] | Potency [24] | Potency [25] | Potency [26] | Potency [27] | outcome [28] | activation [29] 0.312% | outcome [30] | outcome [31] | Potency [32] | outcome [33]
active: Potency [8] 5.62 µM | Potency [15] 6.31 µM | Potency [16] 7.94 µM | Potency [17] 12.6 µM | Potency [18] 12.6 µM | Potency [20] 7.94 µM | Potency [21] 10 µM
